TGFb inhibitor = blocks TGF-b signaling. 410,000 compounds, 1.2% hits. HepG2 CAGA-GFP TGF-b/SMAD3 reporter, GFP fluorescence, 18 h; TGF-beta stimulated, 500 pg/mL final. AID 588855. Potency, µM (titrated, usually from 46.1 µM), hits mostly inhibitors; further: nearly all actives have a fitted effect of over 65% in size
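First, reporter cells (HEPG2 CAGA-GFP) rested 2 h at 37 degrees C. Next, compounds were pinned in and TGF-beta added to 500 pg/mL final. After 18 h, GFP was imaged per cell and summed per well.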
HepG2 tox = HepG2 cytotoxicity, counter-screen for TGF-b inhibitors. 410,000 compounds, 0.76% hits. HepG2 CAGA-GFP viability, ATP luminescence, 18 h. Potency, µM (series often up to 46.1 µM), hits mostly cytotoxic
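CellTiter-Glo luminescence gave cytotoxicity after 18 hours at 37 degrees C. The cells were HepG2 CAGA-GFP in 1% FBS DMEM, stimulated with 500 pg/mL TGF-beta after compound addition. %Activity was normalised to no-cell wells (complete cell-killing) and DMSO (no toxicity), and curves were fitted and classified.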
DT40 TDP1 no CPT = qHTS for Inhibitors of human tyrosyl-DNA phosphodiesterase 1 (TDP1): qHTS in cells in absence of CPT; AID 686978, 2013; DT40 Tdp1-/- hTDP1 cells, no CPT, ATP luminescence, 48 h; 420,000 compounds, 15% hits; Potency, µM (highest dose often 46.2 µM), hits mostly inhibitors; further: nearly all actives have a fitted effect of over 55% in size
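Seeded 400 DT40-hTDP1 cells/well (vehicle DMSO, no 20 nM CPT); pinned compounds; ≥48 hr at 37 °C; CellTiter-Glo luminescence as viability measure.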
HT1080NT lethal = kills 2HG-producing HT-1080-NT fibrosarcoma cells; HT-1080-NT fibrosarcoma viability, CellTiter-Glo ATP luminescence, 48 h; Potency, µM (series often up to 46.1 µM), most hits filed as cytotoxic; 360,000 compounds, 1.6% hits;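 further: NT is the 2HG producing partner of a matched IDH1 knockdown line; nearly all actives have a fitted effect of over 55% in size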
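Viability of the 2HG-overproducing fibrosarcoma line after 48 hours of compound exposure at 37 degrees C was determined by luminescence with CellTiter-Glo, and concentration-effect curves were then fitted and categorized.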
HT1080 IDH1KD tx = kills HT-1080 cells with IDH1 knockdown | HT-1080 IDH1 knockdown viability, ATP luminescence, 48 h | Potency, µM (doses to about 46.1 µM), hits mostly cytotoxic | 360,000 compounds, 2% hits
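Using the IDH1-knockdown HT-1080 line run in the same batch and compound series as the NT line, viability after 48 h at 37 °C was determined by CellTiter-Glo luminescence and expressed as % activity.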
TDP1 cell CPT = DT40-hTDP1 cell growth loss with CPT | AID 686979 | chicken DT40 Tdp1-/-;hTDP1 cells + 20 nM CPT, ATP luminescence, 48 h | 420,000 compounds, 12% hits | Potency, µM (series often up to 46.2 µM), most hits filed as inhibitors; further: nearly all actives have a fitted effect of over 55% in size
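Cell growth measured by CellTiter-Glo luminescence after a minimum 48 h, 37 C compound exposure with 20 nM CPT in Tdp1-knockout DT40 cells stably expressing hTDP1, seeded 400/well; qHTS titration format.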
Of the large screens only hits and unclear results are named; the others gave an inactive call; ! = repeats disagree. An excerpt weighted towards active compounds, which were near 17% of everything screened. The call rests on the fitted dose curve; in most records, active means well fitted curve in the direction sought with a large enough effect; inconclusive means small, poorly fitted or top-dose-only effect, or another doubt; inactive means no such curve, though single readings can be large; an effect the other way counts as inactive or inconclusive.

Cc1c(Cl)cccc1NC(=O)Nc1cc(C(C)(C)C)on1	DT40 TDP1 no CPT 15µM, TDP1 cell CPT inconclusive
CCN(CC)CCN(C(=O)c1ccco1)c1nc2ccc(Cl)cc2s1	TGFb inhibitor inconclusive, DT40 TDP1 no CPT inconclusive, TDP1 cell CPT inconclusive (no result: HT1080NT lethal, HT1080 IDH1KD tx)
CCCCCCCNC(=O)C1(CC2CC(c3cccc(Br)c3)=NO2)CCN(C(=O)OC(C)(C)C)CC1 (configuration not stated)	DT40 TDP1 no CPT 14.6µM, TDP1 cell CPT inconclusive
COc1cccc(N2CCN(C(=O)c3cc(-c4ccc(F)cc4)[nH]c3C)CC2)c1	TGFb inhibitor inconclusive, DT40 TDP1 no CPT 20.6µM, HT1080 IDH1KD tx inconclusive, TDP1 cell CPT 14.6µM
CCN1CCN(c2ccc(S(=O)(=O)N3CCCCC3)cc2NC(=O)/C=C/c2ccc([N+](=O)[O-])cc2)CC1	DT40 TDP1 no CPT inconclusive, HT1080NT lethal inconclusive, HT1080 IDH1KD tx 16µM, TDP1 cell CPT inconclusive
O=C(CCn1c(=O)c2cccn2c2cccnc21)N1CCN(c2ccccc2)CC1	DT40 TDP1 no CPT inconclusive, TDP1 cell CPT inconclusive (no result: HT1080NT lethal, HT1080 IDH1KD tx)
CCOC(=O)Cc1cc(-c2ccc(F)cc2)nc2ccc3ccccc3c12	TGFb inhibitor inconclusive, DT40 TDP1 no CPT 29µM, TDP1 cell CPT inconclusive
C#CCOCCOCCOCCNc1nc(N2CCN(C(=O)CCCCCCCCCCNC(=O)[C@@H]([C@H](C)O)n3cc(C)nn3)CC2)nc(N2CCN(C(=O)CCCCCCCCCCNC(=O)[C@@H]([C@H](C)O)n3cc(C)nn3)CC2)n1	DT40 TDP1 no CPT 23µM, HT1080 IDH1KD tx 21µM, TDP1 cell CPT inconclusive
Cc1ccccc1CSc1cn(CC(=O)N2CCCC2)c2ccccc12	DT40 TDP1 no CPT inconclusive, TDP1 cell CPT inconclusive (no result: HT1080NT lethal, HT1080 IDH1KD tx)
O=C(c1ccccc1)N1CCC(CC2CC(c3cccc(Br)c3)=NO2)(C(=O)NCC2CCCCC2)CC1 (configuration not stated)	DT40 TDP1 no CPT inconclusive, TDP1 cell CPT inconclusive
O=C(NCCc1ccccc1)C(=O)NCC(c1cccnc1)N1CCN(c2ccccc2F)CC1 (configuration not stated)	TGFb inhibitor inconclusive, DT40 TDP1 no CPT inconclusive, TDP1 cell CPT 21µM (no result: HT1080NT lethal, HT1080 IDH1KD tx)
COc1ccc(-n2nnnc2/C=C\Nc2ccccc2C(=O)c2ccccc2)cc1	DT40 TDP1 no CPT 5.8µM, HT1080NT lethal 5.8µM, HT1080 IDH1KD tx 5.2µM, TDP1 cell CPT 7.3µM
CN(C)c1ccc(CC2CCc3ccccc32)cc1 (configuration not stated)	TDP1 cell CPT inconclusive (no result: HT1080NT lethal, HT1080 IDH1KD tx)
N#Cc1ccc(CSC2=NCCN2)cc1	DT40 TDP1 no CPT 23µM, HT1080 IDH1KD tx inconclusive, TDP1 cell CPT 21µM
COc1ccc(-c2[nH]ncc2[C@@H]2C[C@H]3CN(Cc4ccccc4C)C(=O)[C@]34CCCN24)cc1	TGFb inhibitor inconclusive, DT40 TDP1 no CPT inconclusive, TDP1 cell CPT inconclusive
CCCCn1c(N)c(N(CCOC)C(=O)COC(=O)CCOc2ccccc2C)c(=O)[nH]c1=O	none
COc1nc2c(c(-c3cc(Br)cs3)c1C#N)Cc1ccccc1-2	DT40 TDP1 no CPT 26µM, TDP1 cell CPT inconclusive
COC(=O)c1sccc1S(=O)(=O)N(CC(=O)NCc1ccc(C)cc1)c1ccc(C)cc1	DT40 TDP1 no CPT inconclusive, TDP1 cell CPT 23µM (no result: HT1080NT lethal, HT1080 IDH1KD tx)
CCOC(=O)CSc1nc2cc(OC)ccc2cc1C#N	DT40 TDP1 no CPT 23µM, TDP1 cell CPT 16µM
Cc1c(C(=O)N/N=C/C(C)C)[nH]c2c([N+](=O)[O-])cccc12	DT40 TDP1 no CPT 23µM, HT1080NT lethal inconclusive, HT1080 IDH1KD tx 2.6µM
CC1CN(C(=O)c2cc(S(=O)(=O)N3CCCC3)c(Cl)cc2Cl)CC(C)O1 (configuration not stated)	DT40 TDP1 no CPT 18µM, TDP1 cell CPT 13µM
COc1ccccc1NC(=O)NCc1ccccc1F	TDP1 cell CPT inconclusive
COC(=O)C(CCSC)NC(=O)c1cn(-c2ccc(OC)cc2)c(=O)c2ccccc12 (configuration not stated)	none
O=C(/C=C/c1cccs1)Nc1cccc(NC(=O)/C=C/c2cccs2)n1	DT40 TDP1 no CPT 8.2µM, TDP1 cell CPT 11.6µM
COc1ccc(N2C(=O)c3ccccc3NC(=O)C2C(=O)NCC(C)C)cc1 (configuration not stated)	none (no result: TGFb inhibitor, HepG2 tox)
Cc1cccc(S(=O)(=O)Nc2nc3ccccc3nc2NCC2CCCO2)c1 (configuration not stated)	none
CCCCCn1c(C)c2c(OCC)cccc(=O)c2c1C	DT40 TDP1 no CPT inconclusive, TDP1 cell CPT 23µM
COc1cc(C2Nc3cccc4cccc(c34)N2)ccc1O	DT40 TDP1 no CPT inconclusive, TDP1 cell CPT inconclusive

Bioassay records as filed in PubChem BioAssay.
